Measured values as given in PubChem BioAssay.

target: Tumor necrosis factor receptor superfamily member 10B (Homo sapiens) (UniProt O14763); experiment: viability loss of caspase-8 NB7 cells with TRAIL – with/without TRAIL, luminescence panel, confirmation (AID 651596); settings: NB7 neuroblastoma + caspase-8, TRAIL sensitization, NB7 Caspase-8, with TRAIL, mean of runs, at 10 µM, stronger effect = higher value
Sequence (O14763 whole entry, looked up): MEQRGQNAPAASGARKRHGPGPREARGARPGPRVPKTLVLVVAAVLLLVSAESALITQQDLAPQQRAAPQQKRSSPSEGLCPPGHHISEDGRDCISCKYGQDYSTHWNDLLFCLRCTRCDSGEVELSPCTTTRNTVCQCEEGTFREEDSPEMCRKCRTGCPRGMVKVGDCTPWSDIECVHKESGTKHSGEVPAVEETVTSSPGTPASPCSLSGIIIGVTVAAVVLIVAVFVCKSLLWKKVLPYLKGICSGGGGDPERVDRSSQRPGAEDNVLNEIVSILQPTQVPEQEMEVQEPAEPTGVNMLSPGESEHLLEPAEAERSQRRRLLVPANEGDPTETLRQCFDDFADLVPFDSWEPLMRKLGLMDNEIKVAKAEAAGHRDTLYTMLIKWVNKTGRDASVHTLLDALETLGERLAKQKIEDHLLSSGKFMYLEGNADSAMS

SMILES | activity [%]
CCc1ccc(OCc2nc(-c3ccccn3)no2)c(Br)c1 | 50
Nc1cnnc(N/N=C\c2ccccc2)c1Cl | 22.9
CCOc1ccc(C(=O)Nc2ccc3c(c2)OCCO3)cc1 | 70.5
COc1ccc(C(=O)NCc2cn3cccc(C)c3n2)cc1OC | 4.08
CCC1CCCCN1c1ccc([N+](=O)[O-])cc1/C=N/NC(=O)Cn1c2ccccc2c(=O)c2ccccc21 (configuration not stated) | 60.3
Cc1ccc(Nc2nc(N)c3ccccc3n2)cc1Cl | 75.7
Clc1nc2ccccc2cc1/C=N/Nc1nc2ccccc2[nH]1 | 86.2
Nc1cc2sc(-c3ccc(C(=O)O)cc3)nc2cc1Cl | 52.8
COn1c(SCc2ccccc2)nc2ccccc2c1=O | 65.3
CC(C)c1ccc(NC(=O)Nc2nc(C(N)COCc3ccccc3)cs2)cc1 (configuration not stated) | 47.9
O=C(C[C@H]1C/C=C\C[C@H](NC(=O)OCC2c3ccccc3-c3ccccc32)C(=O)OC[C@H](Cc2ccccc2)NC1=O)N[C@H](CO)Cc1ccccc1 | 11.8
OCC1OC(n2cnc3c(NCc4ccco4)ncnc32)C(O)C1O (configuration not stated) | 46.1
Clc1ccc2nc(-c3ccccc3)cn2c1 | 72.7
O=c1c(-c2ccc3c(c2)OCCO3)coc2cc(OC3OC(CO)C(O)C(O)C3O)ccc12 (configuration not stated) | 51.8
Cc1ccc(C(=O)N/C(=C\c2ccc(-c3ccccc3[N+](=O)[O-])o2)C(=O)NCCCN2CCOCC2)cc1 | 24.6
COc1cc(OC)nc(Nc2nc(C(N)Cc3ccc(C(F)(F)F)cc3)cs2)n1 (configuration not stated) | 33.2
Cc1nc2cc(Nc3nnc(-c4ccccc4)c4ccccc34)ccc2n1C | 87.9
